FBA Mtb inh – inhibitors of M. tuberculosis fructose-bisphosphate aldolase. purified M. tuberculosis FBA, fluorescence read-out. inhibition, % at 1 µM. hit rate 2.3% among 360,000. AID 588726; in the data active means inhibition above about 27%;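 further: 0% = vehicle and 100% = reference inhibitor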
RecA splice inh – blocks M. tuberculosis RecA intein splicing; P9WHJ3; cell-free RecA intein splicing, fluorescence; inhibition, % (no concentration beside the values); hit rate 0.75% among 290,000; AID 2221; in the data active means inhibition above about 30%;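 further: 0% = vehicle wells and 100% = reference inhibitor control wells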
GDH-TPI inh – inhibits GDH-TPI coupling enzymes, artifact for Mtb FBA screen | hit rate 1.2% among 360,000 | GDH-TPI coupled enzyme counterscreen, NADH absorbance | inhibition, % at 4.8 µM | AID 588335; in the data active means inhibition above about 30%;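 further: 0% = DMSO wells and 100% = wells lacking the enzyme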
Rv3671c inh – Rv3671c (M. tuberculosis) protease inhibition; hit rate 0.048% among 320,000; AID 2606; inhibition, % at 5.96 µM; P9WHR9; in the data active means inhibition above about 38%;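 further: extracellular domain of Rv3671c used as enzyme; 0% = enzyme with DMSO and 100% = no enzyme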
UGM FP inh – inhibitors of M. tuberculosis UDP-galactopyranose mutase; P9WIQ1; purified UGM, fluorescence polarization probe displacement; inhibition, % at 10 µM; hit rate 0.06% among 320,000; AID 504406; in the data active means inhibition above about 10%, passing the limit was not always enough
Target sequence (P9WIQ1 whole entry, looked up): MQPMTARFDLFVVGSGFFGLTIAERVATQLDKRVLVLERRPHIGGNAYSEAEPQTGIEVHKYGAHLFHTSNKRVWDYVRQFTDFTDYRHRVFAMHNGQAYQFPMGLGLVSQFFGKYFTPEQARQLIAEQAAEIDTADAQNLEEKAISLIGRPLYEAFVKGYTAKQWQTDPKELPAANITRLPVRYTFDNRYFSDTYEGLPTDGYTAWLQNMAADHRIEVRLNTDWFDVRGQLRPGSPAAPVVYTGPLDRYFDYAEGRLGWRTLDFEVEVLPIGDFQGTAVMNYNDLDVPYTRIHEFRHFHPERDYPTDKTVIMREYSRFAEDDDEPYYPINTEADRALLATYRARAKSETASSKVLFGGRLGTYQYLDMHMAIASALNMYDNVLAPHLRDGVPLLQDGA
Vc quorum ag – induces V. cholerae light production without autoinducers | V. cholerae BH1578 lux reporter, luminescence, 6 h | activation, % at 18.7 µM | hit rate 0.16% among 350,000 | AID 588436; in the data active means activation mostly above about 9.7%, no sharp cut-off
GFP chromophore – counter-screen GFP chromophore formation inhibition; shares compounds with RecA splice inh; cell-free GFP chromophore formation, fluorescence; EC50, µM; hit rate 83% among 2,100; AID 434968; call rule not given here
Active calls of the source: *; i = inactive; . = no result shown. Only some compounds are listed: those with a hit (about 4.1% of all), similar ones and a draw of the others.

SMILES	FBA Mtb inh	RecA splice inh	GDH-TPI inh	Rv3671c inh	UGM FP inh	Vc quorum ag	GFP chromophore
CCCCn1c(N)c(N(CC(C)C)C(=O)c2ccc(OC)c(S(=O)(=O)N3CCOCC3)c2)c(=O)[nH]c1=O	-2	.	8	.	.	0	.
Cc1[nH][nH]c(=O)c1C(c1cc([N+](=O)[O-])ccc1O)c1c(C)[nH][nH]c1=O	-9	96*	3	-17	3	-1	0.53*
CC(=O)Nc1ccc(-c2ccnc3c2CC(C)(C(=O)Nc2cccc(OC(F)(F)F)c2)O3)cc1 (configuration not stated)	3	.	10	.	.	i	.
CC1=NN(c2ccc(S(=O)(=O)O)cc2Cl)C(=O)C1	-1	82*	1	-3	0	0	30*
COc1ccc(/C=C2\Oc3cc(OCC(=O)N4CCC[C@H]4C(=O)O)ccc3C2=O)cc1OC	1	-6	19	2	0	0	.
Cc1[nH]n(-c2ccccc2)c(=O)c1C(c1ccc(O)c([N+](=O)[O-])c1)c1c(C)[nH]n(-c2ccccc2)c1=O	-21	86*	1	-48	1	-18	2.3*
Cc1noc(C)c1COC(=O)Cc1ccc(Br)cc1	3	1	2	11	1	0	>38
COc1cc(/C=C/c2nc3ccccc3c(=O)n2-c2ccccc2O)ccc1O	-5	3	24	-5	-7	0	.
O=C(/C=C/c1ccccc1)Nc1cccc(C(=O)NC2CC2)c1	0	.	-8	.	.	-1	.
Cc1ccc(Sc2ccc(NC(=O)CCl)cc2)c(C)c1	.	90*	.	-11	1	.	8.1*
OCc1ccccc1-c1cccc2nccn12	15	.	13	.	.	0	.
O=C(NCc1ccccc1)c1nc(S(=O)(=O)Cc2ccccc2)ncc1Cl	3	77*	10	-15	-2	0	17*
CCc1ccc2[nH]c(=O)c(C(c3nnnn3CC3CCCO3)N3CCCc4ccccc43)cc2c1 (configuration not stated)	1	7	2	3	-2	0	.
CC(=O)c1c(C)[nH]c(C(=O)OCC(=O)N2CCN(c3ccccc3)CC2)c1C	-1	.	3	.	.	-1	.
COc1cc2c(cc1OC)C(c1cc(Br)ccc1F)N(C(=O)CCl)CC2 (configuration not stated)	-1	86*	-2	-7	1	-1	4.5*
CS/C(=C/[N+](=O)[O-])Nc1cccc2c1C(C)CC2(C)C (configuration not stated)	-5	67*	16	-11	-1	i	38*
Cc1ccc2[nH]c3c(c2c1)CN(C(=O)CN1CCSCC1)CC3	.	61*	.	.	.	-8	0.19*
COC(=O)c1c(NC(=O)/C=C/C(=O)O)sc(C)c1-c1ccc(C)c(C)c1	0	63*	21	-18	0	-1	38*
COCCNC(=O)C1(C)CCCN(Cc2ccc(OCc3ccccc3)cc2)C1 (configuration not stated)	-3	.	7	.	.	-1	.
Cc1ccc(C2=NN(C(=O)CCl)C(c3ccco3)C2)o1 (configuration not stated)	2	63*	3	.	.	0	40*
O=c1cc(-c2ccsc2)oc2ccc(-c3ccc4cc[nH]c4c3)cc12	6	.	18	-44	-2	1	.
O=C(c1cnc(Cc2c[nH]c3ccccc23)c(I)c1)N1CCOCC1	0	.	1	.	.	0	.
CCC(C)[C@@H](NC(=O)OC(C)(C)C)c1nnc(S(=O)(=O)Cc2cccc(C)c2)o1 (some centres not stated)	0	37*	13	.	.	1	31*
C=CCOc1ccc(C2NC(=S)NC3=C2CCc2ccccc23)cc1 (configuration not stated)	3	2	30	0	-1	i	.
COc1ccc(C)cc1NC(=O)Cn1c(=O)oc2ccccc21	-3	2	-8	-4	-3	1	.
SMILES	FBA Mtb inh	RecA splice inh	GDH-TPI inh	Rv3671c inh	UGM FP inh	Vc quorum ag	GFP chromophore
C=CC[C@H](CC(=O)NCCO)C(=O)N[C@H](COC(=O)[C@H](CC=C)CC(=O)OC(C)(C)C)Cc1c[nH]c2ccccc12	-2	.	3	-2	0	i	.
COc1ccc(CCn2c(=N)c(S(=O)(=O)c3ccc(Cl)cc3)cc3c(=O)n4ccccc4nc32)cc1	0	1	2	6	4	0	.
CCOC(=O)CSc1nnc(NCC(=O)OC)c(=O)[nH]1	1	37*	-1	0	-1	i	>38
COc1ccc(C2=NN(c3ccccc3)C(=O)/C2=C\c2ccc(O)c(OC)c2)cc1	7	93*	16	-208	0	0	2.6*
CCOC(=O)Nc1ccc2c(CN(C)Cc3ccc(F)cc3)cc(=O)oc2c1	14	0	-5	-9	-1	0	.
CCOc1ccccc1C1C(C#N)=C(N)Nc2onc(-c3ccccc3)c21 (configuration not stated)	1	78*	-3	-14	4	i	16*
CCC(=O)NC(C)c1cc(Cl)c2ccccc2c1O (configuration not stated)	9	.	-4	-6	5	1	.
Cc1ccc(NC2CCCN(C(=O)C3CCCC3)C2)cc1C (configuration not stated)	-1	-1	1	6	1	i	.
Cc1ccc(S(=O)(=O)Oc2ccc(C(c3c(C)[nH][nH]c3=O)c3c(C)[nH][nH]c3=O)cc2)cc1	3	97*	6	-7	-1	0	>38
COc1ccccc1CNC(=O)C[C@@H]1C[C@H]2c3cc(N(C)C)ccc3O[C@H]2[C@H](CO)O1	3	.	4	.	.	0	.
COc1cccc(-c2[nH]nc3c2C(c2ccoc2)C(C#N)=C(N)O3)c1 (configuration not stated)	3	82*	27	-6	2	-1	9.8*
Cc1ccc(CS(=O)(=O)c2ncc(Cl)c(C(=O)Nc3nnc(C(C)C)s3)n2)cc1	2	86*	10	-2	1	0	3.7*
COC(=O)c1sc(N)c(C(=O)OC)c1Cn1ncc(Cl)c(Cl)c1=O	3	31*	9	1	-3	0	1.6*
O=C(OCn1ncc(Cl)c(Cl)c1=O)c1cccc(C(F)(F)F)c1	-1	94*	-4	-26	0	-5	1.6*
N#Cc1nc(-c2ccco2)oc1NCc1cccnc1	23	2	16	-2	0	2	.
C[C@H]1NC(=O)[C@@]2(C)[C@@H](c3ccccc3)[C@H]3COc4ccccc4[C@@H]3N2C1=O	1	.	5	-11	-1	i	.
Cc1cccc(NC(=S)N/N=C/c2ccc(Cl)c([N+](=O)[O-])c2)c1	-1	0	30	-4	1	0	.
